Measured values as given in PubChem BioAssay (NCATS).
Inconclusive results are not listed. The source made the active and inactive calls. Calls follow the shape of the dose curve; as a rule, active = well fitted inhibition curve with a large enough effect; inconclusive = small, poorly fitted or top-dose-only effect, or effect the other way; inactive = flat fitted curve, though single readings scatter.

experiment: qHTS for Inhibitors of Plasmodium falciparum (CP250) proliferation (AID 504320); settings: P. falciparum CP250 in erythrocytes, SYBR Green DNA, 72 h; series mostly up to 6.7 µM
Excerpt: Plasmodium falciparum is a virulent malarial parasite that kills 1-2 million people worldwide each year. Malaria not only inflicts tremendous suffering and morbidity on the human population, but has dramatically influenced the course of civilization with profound sociological and economic implications (Shah, S. 2010). Transmitted by mosquitoes, the sporozoite form of the parasite enters the blood stream to infect hepatocytes, where they become merozoites that infect red blood cells (erythrocytes). Within erythrocytes, merozoites begin a […] cycle of growth and division, after which the parasite is released to infect new red blood cells. Gametocytes, which form within erythrocytes as well, circulate in the bloodstream and are ingested by the mosquito, thereby completing the life cycle (see CDC website). To profile malarial lines for differential chemical responses and to identify inhibitors of malarial growth, an assay that measures P. falciparum growth and replication within erythrocytes was employed. This assay uses a DNA binding fluorescent dye (SYBR Green) to detect parasite DNA following cell lysis. Because mature erythrocytes lack DNA, only Plasmodium-derived DNA is detected. The P. falciparum line cp250, derived from a malarial isolate from Cambodia, (Mu, J., et al. 2010) was added to the panel of lines, Dd2, HB3, 7G8 and GB4 in this study. Laboratory of Assay Development and Screening Technology [ADST] and NIH Chemical Genomics Center [NCGC] Boston University, Chemistry Department, Center for Chemical Methodology and Library Development [CMLD-BU] NIH National Institute of Allergy and Infectious Diseases [NIAID]
ADST Assay Protocol Summary: The 1536-well SYBR Green viability assay was based on the method of Bennett et al (2004) and described previously in 1536-well format (Yuan J., et al. 2009). For screening 3 ul culture medium was dispensed into 1536 well black clear bottom plates (Aurora Biotechnologies) using a Multidrop Combi (Thermo Fisher Scientific Inc.), 23 nL compounds in DMSO were added by a pin transfer (Cleveland, P.H. and Koutz, P.J, 2005) using a pin tool-based delivery system (Kalypsys), and 5 ul of erythrocytes infected with P. falciparum one of five lines (cp250, Dd2, HB3, 7G8 or GB4, 0.3% parasitemia, 2.5% hematocrit final concentration) were added. The plates were incubated at 37C in a humidified incubator in 5% CO2 for 72 h, and 2 ul lysis buffer (20 mM Tris HCl, 10 mM EDTA, 0.16% saponin, 1.6% triton X, 10X SYBR Green I (supplied as 10,000X final concentration by Invitrogen) was added to each well. The plates were mixed for 25 sec with gentle shaking and incubated overnight at room temperature in the dark. The following morning, fluorescence intensity at 485(14) nm excitation and 535(25) nm emission wavelengths was measured on an EnVision (Perkin Elmer) plate reader. Plate reads were normalized relative to the control inhibitor (0.29 uM artemisinin) and vehicle (DMSO) wells present on each plate and then corrected by an algorithm using vehicle-only control plates at the beginning and end of the compound plate stack. References Shah, S. (2010). The Fever: how malaria has ruled humankind for 500,000 years. New York, Sarah Crichton Books. CDC web site, http://www.cdc.gov/malaria/about/biology/index.html Mu, J., Myers, R.A., Jiang, H., Liu, S., Ricklefs, S., Waisberg, M., Chotivanich, K., Wilairatana, P., Krudsood, S., White, N.J., et Plasmodium falciparum genome-wide scans for positive selection, recombination hot spots and resistance to antimalarial drugs Nature Genetics 2010, 42, pp 268-271 Bennett TN, Paguio, M., Gligorijevic, B., Seudieu, C., Kosar, A. D., Davidson, E., and Roepe, P. D. Novel, rapid, and inexpensive cell-based quantification of antimalarial drug efficacy Antimicrobial Agents Chemother. 2004, 48(5): pp 1807-10 Yuan J, Johnson RL, Huang RL, Wichterman J, Jiang HY, Hayton K, Fidock DA, Wellems TE, Inglese J, Austin CP, Su XZ. […]

Potency, inactive:
C=CCOC(=O)NC(c1ccc(F)c(F)c1)C(C(=O)CCl)C(=O)OC (stereo not given)
COc1ccc(-c2nc3c(c4c2C[C@H](c2ccccc2)OC4)CN(C(=O)N[C@@H](C)C(=O)OC(C)C)CC3)c(C)c1
CC(=O)OC[C@H]1O[C@H](C#Cc2ccccc2)C=C[C@@H]1OC(C)=O
CCCCCCC(=O)Cc1cc(OC)c(OC)cc1C=C(C(C)=O)C(=O)OC
COC(=O)CCCC1=CC2=CC(=O)C(C)(O)C(=O)C2=CO1 (stereo not given)
C=C(C)CCCN1C=C(C(C)=O)C(c2ccccc2)NC1=O (stereo not given)
COC(=O)C1=C(C)N(CC2CC2)C(=NCCc2cccnc2)NC1c1ccccc1 (stereo not given)
CCCCCCN1C(=O)CC[C@@]23C1=NC(C(=O)OC)=C(C(=O)OC)[C@@H]2N(Cc1ccccc1)c1ccccc13
C(#C[C@@H]1C=C[C@H]2OC(c3ccccc3)OC[C@H]2O1)c1ccccc1 (stereo not given in full)
COC1=C[C@H](C(=O)NCc2ccc(Br)cc2)C(C)C(c2ccccc2)CC1=O (stereo not given in full)
C=C[C@@H](C)[C@](C)(O)c1ccccc1
C#CCCCON=C1C[C@@H](O)[C@H](O)[C@H]2[C@@H]3C(=O)N(C[C@@H]4CCCO4)C(=O)[C@@H]3CC[C@@H]12
C=CC[C@@]1(c2ccc(Br)cc2OC)Oc2ccccc2-c2nccnc21
COc1ccc2c(c1)[C@@]1(OCCC=C[C@@H]1C)C(=O)N2CC1CC1
CC1(OC(=O)C2CCCC2)C(=O)C=C2C=C(C3CC3)OC=C2C1=O (stereo not given)
COC(=O)CC(Oc1c(C)n(C)c2ccccc2c1=O)c1ccccc1 (stereo not given)
COc1cccc([C@@H]2Oc3ccc(Br)cc3C(=O)[C@@H]2OC(=O)N[C@H]2CCCc3ccccc32)c1
COC(=O)[C@H]1[C@H](CCc2ccccc2)NC(=O)N(Cc2ccccc2)[C@H]1C
COC(=O)C1=C[C@@H]([C@@H](C)[C@H](OC)c2ccccc2Br)[C@@H]2OCC[C@H]12
COC(=O)CCC(=O)OC1(C)C(=O)C=C2C=C(C3CC3)N(CCc3c[nH]c4ccccc34)C=C2C1=O (stereo not given)
C=CCOC(=O)N[C@H](c1ccc(-c2ccccc2)cc1)[C@H](C)C=CCC(=O)OC
CCCCS(=O)(=O)N1C2=NC3=C(C(=O)N(CCOC)C3=O)C3N(C)c4ccccc4[C@]23C[C@H]1CO (stereo not given in full)
C[C@H]1[C@@H]2O[C@H]2CCO[C@H]1c1cccc(Br)c1
O=C1[C@H]2[C@@H]3[C@@H](O)[C@H](O)CC(=NOCc4ccccc4)[C@@H]3CC[C@H]2C(=O)N1C1CCCCC1
O=C1CCC=C1C(O)c1ccc2c(c1)OCO2 (stereo not given)
CC1(OC(=O)C2CCCC2)C(=O)C=C2C=C(c3ccsc3)N(CCc3ccccn3)C=C2C1=O (stereo not given)
C=CCC(C)(NCc1ccccc1)C(=O)OCC (stereo not given)
C=C(C)C(O)C=Cc1ccc(Br)cc1 (stereo not given)
C=CC1=C2C=C(C3CC3)N(CCOC)C=C2C(=O)C(C)(OC(=O)c2ccco2)C1=O (stereo not given)
O=C1[C@@H]2[C@H]3[C@H](O)[C@H](O)CC(=NOC[C@@H](O)COCc4ccco4)[C@H]3CC[C@H]2C(=O)N1C[C@@H]1CCCO1
CC(=O)N1C(=O)NC(C)=C(C#N)C1c1ccccc1 (stereo not given)
CCCCc1nc2c(c3c1C[C@H](C)OC3)CN(S(=O)(=O)c1ccc(C)cc1)CC2
COC(=O)CCCC1=CC2=C(c3ccccc3)C(=O)C(C)(OC(=O)C3CCCC3)C(=O)C2=CN1C1CCCCC1 (stereo not given)
CCO[C@@H]1C[C@@]1(C=C[C@@H](C)[C@H](OC)c1ccccc1Br)C(=O)OC
CCN1C(=O)N(C)C(c2ccccc2)C(C(C)=O)=C1C (stereo not given)
COC(=O)[C@H](Cc1ccccc1)NC(=O)O[C@@H]1C(=O)c2cc(Br)ccc2O[C@H]1c1ccc2c(c1)OCO2
C=CCN1C(=O)C2(CC(C)=C[C@@H](C)O2)c2c(Br)cccc21 (stereo not given in full)
C=CCCCN1C(=O)NC(c2ccccc2)C(C(=O)OC)=C1C (stereo not given)
COC(=O)[C@H]1[C@@H](c2ccccc2)NC(=O)N(Cc2ccccc2)[C@@H]1C
COC(=O)NC(CCc1ccccc1)C(C(C)=O)C(=O)OC (stereo not given)
